ERK EGF inh: inhibitors of EGF-stimulated ERK signaling pathway; HEK293-V1b, EGF-stimulated phospho-ERK AlphaScreen; Potency, µM (series often up to 11.5 µM), for the others: top-dose activity change, negative = inhibition, usual class: inhibitors; 0.41% of 130,000 active; AID 1454;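 also: potency is read from the fitted curve at half-maximal effect; plate controls were stimulated vehicle wells for no effect and unstimulated vehicle basal for full effect; nearly all actives have a fitted effect of over 55% in size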
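EGF-stimulated (25 nM, 5 min) phospho-ERK in HEK293 cells stably expressing V1b, cells pretreated 30 min with compound at 37C. Homogeneous AlphaScreen read on lysates.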
pERK EGF inh: confirmation of ERK pathway inhibitors under EGF stimulation. shares compounds with ERK EGF inh. HEK293 EGF-stimulated ERK phosphorylation, AlphaScreen. Potency, µM (highest dose often 57.5 µM), for the others: at the highest dose activity change, negative = inhibition, actives largely listed as inhibitors. 60% of 60 active
cRaf kinase inh: blocks human c-Raf kinase activity | activity change, negative = inhibition, % at 76.9 µM | AID 1728 | c-Raf kinase inhibition, homogeneous biochemical assay | 70 tested, under 10 active | shares compounds with ERK EGF inh
Target sequence (P04049 whole entry, looked up): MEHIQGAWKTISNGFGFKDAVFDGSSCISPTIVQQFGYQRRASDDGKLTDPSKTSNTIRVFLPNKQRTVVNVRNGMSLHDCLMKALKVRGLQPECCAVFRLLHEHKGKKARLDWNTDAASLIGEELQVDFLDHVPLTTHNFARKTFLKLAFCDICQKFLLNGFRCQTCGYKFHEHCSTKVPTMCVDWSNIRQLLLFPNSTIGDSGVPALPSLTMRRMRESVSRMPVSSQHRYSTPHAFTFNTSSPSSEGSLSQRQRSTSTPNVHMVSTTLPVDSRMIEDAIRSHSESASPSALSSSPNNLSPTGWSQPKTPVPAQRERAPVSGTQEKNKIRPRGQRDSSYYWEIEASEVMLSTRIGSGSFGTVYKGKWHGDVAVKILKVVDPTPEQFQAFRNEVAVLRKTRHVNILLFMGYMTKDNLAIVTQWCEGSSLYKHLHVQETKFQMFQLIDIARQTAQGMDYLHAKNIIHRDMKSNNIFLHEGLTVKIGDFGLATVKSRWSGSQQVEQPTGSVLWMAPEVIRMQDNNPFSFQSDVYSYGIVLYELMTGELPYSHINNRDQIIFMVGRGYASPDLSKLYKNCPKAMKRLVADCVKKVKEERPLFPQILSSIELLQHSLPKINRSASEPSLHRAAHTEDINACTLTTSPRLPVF
MEK inh: blocks human MEK1 kinase activity in ERK pathway follow-up | shares compounds with ERK EGF inh | homogeneous MEK kinase activity assay, ERK pathway | Potency, µM (doses to about 76.9 µM), without a hit: top-dose activity change, negative = inhibition, most hits filed as inhibitors | 70 tested, under 10 active
An asterisk follows results filed as active; [ ] = dose if it differs, or a comment. The full list was thinned out, with hits kept by preference. Calls follow the shape of the dose curve; as a rule, active = well fitted curve in the direction sought with a large enough effect; inconclusive = small, poorly fitted or top-dose-only effect, or another doubt; inactive = no such curve, though single readings can be large; an effect the other way counts as inactive or inconclusive.

COc1ccc(NC(=O)N2CCC3(CC2)CCN(S(C)(=O)=O)CC3)cc1 was read as ERK EGF inh -5%.
Screening COc1ccc2c(c1)C(=O)[C@@H](OC(=O)NS(=O)(=O)c1ccc(F)cc1)[C@H](c1ccc(OC)c(Br)c1)O2 returned ERK EGF inh -5%.
For COc1ccccc1C(C)NC(=O)CCOc1cccc(C)c1 (stereo not given) the results were ERK EGF inh 0%.
For COc1ccc(C(=O)NCCN2CCOCC2)cc1OC the results were ERK EGF inh -9%.
Screening CC(C)C[C@@H](CC(=O)N[C@@H](CCC(=O)O)CC(=O)O)NC(=O)[C@@H]1CCCC[C@H]1NC(=O)C[C@H](CCCN)NC(=O)C[C@H](CO)NC(=O)[C@@H]1CCCC[C@H]1N returned ERK EGF inh -7%.
`Cc1nc(-c2ccccc2)sc1C1(C)CC(c2c(Cl)cccc2Cl)=NO1` (stereo not given) gave ERK EGF inh -3%[57.5 µM].
`N#CC(=C(/N)Sc1ccccc1N)/C(C#N)=C(/N)Sc1ccccc1N` gave ERK EGF inh 0.89µM* and cRaf kinase inh -2.
CCOC(=O)C1=C(O)C(=O)N(c2ccccc2)C1c1cccc([N+](=O)[O-])c1 (stereo not given) was read as ERK EGF inh 11%[57.5 µM].
For CN(C)Cc1ccccc1-c1ccc2ncnc(NCc3ccccc3)c2c1 the results were ERK EGF inh 16%.
Screening Cc1ccccc1OCCSc1nnc(-c2cccnc2)n1N returned ERK EGF inh -6%.
`O=C(c1cnccn1)N1CCC2(CC1)CN(c1ccncc1)C2` gave ERK EGF inh -10%.
`COCCN(CCOC)c1nc(C)nc2c1nc(-c1ccccc1)n2CCN1CCCC1` gave ERK EGF inh -9%.
For Cc1cccc(NC(=O)c2ccc(OC3CSC3)cc2)c1 the results were ERK EGF inh 0%.
For c1ccc(Nc2ncnc3ccc(-c4cccnc4)cc23)cc1 the results were ERK EGF inh 2.5µM*, pERK EGF inh 3.5µM*, cRaf kinase inh inconclusive and MEK inh 0%.
`O=C(O)c1ccc(Sc2nnc3ccccn23)c([N+](=O)[O-])c1` gave ERK EGF inh 5%[57.5 µM].
Screening COc1ccc(C(=O)OC(COc2ccccc2)Cn2ccnc2)cc1 (stereo not given) returned ERK EGF inh 7.1µM*, pERK EGF inh 14µM*, cRaf kinase inh -8 and MEK inh -15%.
O=C(O)c1ccc(COc2ccccc2/C=C2\NC(=O)N(Cc3ccccc3F)C2=O)cc1 was read as ERK EGF inh 35%.
`O=c1cc(-c2ccc(O)cc2)oc2cccc(O)c12` gave ERK EGF inh -4%, pERK EGF inh -12%, cRaf kinase inh inconclusive and MEK inh -6%.
CC(=O)c1cnc(Nc2ccc(C)cc2)s1 was read as ERK EGF inh -5%.
Screening COCCn1c(=O)cnc2cnc(OCc3ccccc3)nc21 returned ERK EGF inh 4%.
COC(=O)[C@@H](NC(=O)O[C@@H]1C(=O)c2cc(Br)ccc2O[C@H]1c1ccc2c(c1)OCO2)C(C)C was read as ERK EGF inh -2%.
For CC(C)NC(=O)N1CC[C@@]2(CCCN(C(=O)c3csnn3)C2)C1 the results were ERK EGF inh 1%.
For O=C(Nc1ccc2cn[nH]c2c1)c1c(Cl)cccc1Cl the results were ERK EGF inh -9%.
O=C1c2ccccc2C(=O)c2c1cccc2N1CCCC1 was read as ERK EGF inh 10µM*, pERK EGF inh 16µM*, cRaf kinase inh inconclusive and MEK inh inconclusive.
`N#C/C(=C(/N)Sc1ccc(N)cc1)c1ccccc1C(F)(F)F` gave ERK EGF inh 0.89µM*, cRaf kinase inh 12 and MEK inh -16%.
For COC(=O)N1CCC2(CCCN(C(=O)Nc3cccc(F)c3)C2)CC1 the results were ERK EGF inh 10%.
For CN1C/C(=N\S(=O)(=O)c2ccccc2)N(C)C1=O the results were ERK EGF inh 12%.
For COc1ccc(N=C2C(=Nc3ccc(OC)cc3)N(c3ccc(OC)cc3)C(=S)N2C)cc1 the results were pERK EGF inh 7.9µM*, cRaf kinase inh 6 and MEK inh -13%.
`CCN(CC)CCCNC(=O)c1cc2c(Cl)nc3ccccc3c2s1` gave ERK EGF inh -11%.
For CCn1c(=O)c2[nH]c(-c3ccccc3)nc2n(CC)c1=O the results were ERK EGF inh 12%, cRaf kinase inh -13 and MEK inh -7%.
For Cc1ccc(Nc2ncnc3sc(C)c(C)c23)cc1 the results were ERK EGF inh 8.9µM*, pERK EGF inh 11µM*, cRaf kinase inh inconclusive and MEK inh -18%.
For CCCCNC(=O)C(c1ccc(OCC(=O)OC)c(C(=O)OC)c1)N(CCC1=CCCCC1)C(=O)CCCCCN1C(=O)NC(c2ccc(-c3ccccc3)cc2)C(C(=O)OCc2ccccc2)=C1C (stereo not given) the results were ERK EGF inh -12%.
O=C(c1cc(C(F)(F)F)cc(C(F)(F)F)c1)N1CCC2(CCCN(c3ncccn3)C2)CC1 was read as ERK EGF inh 9%.
Screening CC1CCC(C(C)C)C(OC(=O)C2=C3c4ccccc4S(=O)(=O)N3CC2)C1 (stereo not given) returned ERK EGF inh 3%.
`O=C1c2cccc3c(N4CCCCC4)ccc(c23)C(=O)N1c1ccccc1O` gave ERK EGF inh 0%.
For Cn1cccc1C(=O)N1CCC2(CCCN(c3ccccn3)C2)CC1 the results were ERK EGF inh -8%.
For N#Cc1cccc(NC(=O)N2CC[C@@]3(CCCN(C(=O)c4cccc(F)c4)C3)C2)c1 the results were ERK EGF inh -3%.
CCCN1C(=O)/C(=C\C=C2/C=CN(CC)c3ccccc32)SC1=S was read as ERK EGF inh 13%.
`Cc1cccc(CNc2ncnc3ccc(-c4cccc(NS(C)(=O)=O)c4)cc23)c1` gave ERK EGF inh 6.3µM*, pERK EGF inh 11µM*, cRaf kinase inh inconclusive and MEK inh 1%.
`COC(=O)c1ccccc1NC(=O)COC(=O)[C@H](C)NC(N)=O` gave ERK EGF inh 1%[57.5 µM].
`Cn1c(=O)cc(Nc2ccccc2)c2c(=O)n(-c3ccccc3)c(=O)n(-c3ccccc3)c21` gave ERK EGF inh 5µM*, pERK EGF inh 10µM*, cRaf kinase inh -5 and MEK inh -15%.
Cc1noc(C)c1C(=O)N1CCC[C@@]2(CCN(c3ccccn3)C2)C1 was read as ERK EGF inh 2%.
Screening COC(=O)/C(=N/Nc1ccccc1)N1CCCc2ccccc21 returned ERK EGF inh -1%.
COc1ccc(-c2nc(-c3ccccc3)c(Nc3c(C)cccc3C)o2)cc1 was read as ERK EGF inh -4%.
`CS(=O)(=O)c1ccc(CNC(=O)[C@H]2C[C@@H]2[C@H](NP(=O)(c2ccccc2)c2ccccc2)c2ccccc2)cc1` gave ERK EGF inh 2%.
For CCn1c(SCC#N)nc2ccccc2c1=O the results were ERK EGF inh 8%[57.5 µM].
`CSc1nnnn1-c1ccc(Cl)cc1` gave ERK EGF inh -7%.
For CCOc1cc(/C=N/NC(=O)C(=O)NC)cc(Br)c1O the results were ERK EGF inh 2%.
`FC(F)(F)c1cc(NC(=S)NC23CC4CC(CC(C4)C2)C3)cc(C(F)(F)F)c1` gave ERK EGF inh -1%.
`Cc1sc2ncnc(Sc3nnnn3-c3ccc(Cl)cc3)c2c1C` gave pERK EGF inh -3%, cRaf kinase inh -12 and MEK inh 3%.
